High-throughput results as filed in PubChem.
Hits are enriched below; roughly 8.8% of the tested compounds scored in any of these assays.
HTT cytoprotect – cytoprotection in Huntington HTT-Q103 PC12 cell model; PC12 HTT-Q103 induced, cytoprotection, ATP luminescence, 40 h; Potency, µM (doses to about 56.4 µM), without a hit: cytoprotection (ATP increase), actives largely listed as activators; actives 0.14% (n = 230,000); AID 1471; active = well fitted curve in the direction sought with a large enough effect; inconclusive = small, poorly fitted or top-dose-only effect, or another doubt; inactive = no such curve, though single readings can be large; an effect the other way counts as inactive or inconclusive; note: % of control where 0% means no effect; nearly all actives have a fitted effect of over 45% in size
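PC12 cells stably carrying ecdysone-inducible Htt exon 1 (Q103)–GFP were induced with 100 nM tebufenozide (final) alongside library compounds in a dose series. Cytoprotection was scored as retained ATP by ATPlite luminescence.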
Lamin A splicing – LMNA splicing modulation; HeLa LMNA splicing GFP/RFP minigene ratio, 48 h; Potency, µM (highest dose often 46.1 µM), inactives show at the highest dose ratio change, negative = inhibition, usual class: inhibitors; actives 0.01% (n = 200,000); AID 1487; active = well fitted inhibition curve with a large enough effect in the signal ratio, with a control signal flat, not every such curve was filed as active; inconclusive = small, poorly fitted or top-dose-only effect, or effect the other way, or a change in a side signal; the % refers to the signal ratio; note: % is set by controls: 0 for no effect and ±100 for the full control effect
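Read-out is the ratio of GFP to DsRed2 object intensity, acquired by 488 nm laser-scanning cytometry on HeLa lamin A-EGFP minigene reporter cells. Compound incubation 48 hrs at 37 °C in Opti-MEM with 2% FBS; DMSO 0.5% final.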
HPGD inh – blocks human HPGD enzyme activity; P15428; purified HPGD, NADH fluorescence kinetic, PGE2 substrate; Potency, µM, inactives show top-dose activity change, negative = inhibition, hits mostly inhibitors; actives 4.3% (n = 150,000); AID 894; note: % is set by controls: 0 for no effect and ±100 for the full control effect
Target sequence (P15428 whole entry, looked up): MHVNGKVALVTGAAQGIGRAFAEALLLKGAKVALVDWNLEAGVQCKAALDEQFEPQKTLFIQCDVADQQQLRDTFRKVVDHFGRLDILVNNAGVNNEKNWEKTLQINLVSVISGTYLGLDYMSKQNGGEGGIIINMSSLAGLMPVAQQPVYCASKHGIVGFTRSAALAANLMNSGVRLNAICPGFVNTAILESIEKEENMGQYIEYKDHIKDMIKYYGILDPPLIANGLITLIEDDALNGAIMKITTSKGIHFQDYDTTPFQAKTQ
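20 nM HPGD preincubated 15 min at room temperature with compound in 50 mM Tris-HCl pH 8, 0.01% Tween 20. Started with 1 mM NAD+ and 30 uM prostaglandin E2; NADH fluorescence (360/450 nm) read 5 times over 30-s intervals, last minus first.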
ALDH1A1 inh – ALDH1A1 (human) enzyme inhibition; P00352; Purified ALDH1A1, NADH fluorescence, propionaldehyde substrate; Potency, µM (doses to about 75.3 µM), inactives show top-dose activity, negative = inhibition, actives largely listed as inhibitors; actives 7.3% (n = 220,000); AID 1030;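 note: plate controls were no enzyme wells and a reference inhibitor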
HTT aggregate – mutant huntingtin aggregation inhibition; PC12 HttQ103-GFP aggregates, Acumen cytometry, 40 h; Potency, µM (series often up to 46.1 µM), without a hit: at the top dose activity change, negative = inhibition, most hits filed as inhibitors; actives 1.1% (n = 220,000); AID 1688; active = well fitted curve in the direction sought with a large enough effect; inconclusive = small, poorly fitted or top-dose-only effect, or another doubt; inactive = no such curve, though single readings can be large; an effect the other way counts as inactive or inconclusive; note: % is set by controls: 0 for no effect and ±100 for the full control effect; nearly all actives have a fitted effect of over 60% in size
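PC12/HTTQ103-GFP, ecdysone-inducible; teb 100 nM; cpd qHTS titration; GFP aggregates read on laser cytometer, Ex 488/Em 500-530 nm.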
Starred values were filed as active, the others as inactive; ? = inconclusive; . = no result shown; ! = repeats disagree; [ ] = dose if it differs, or a comment. Unless noted, calls come from the whole dose curve; as a rule, active = well fitted inhibition curve with a large enough effect (not every such curve was filed as active); inconclusive = small, poorly fitted or top-dose-only effect, or another doubt; inactive = no such curve, though single readings can be large or run the other way. Potency is the fitted concentration of half-maximal effect.

SMILES	HTT cytoprotect	Lamin A splicing	HPGD inh	ALDH1A1 inh	HTT aggregate
O=C(CCN1CCOCC1)c1ccc(Br)cc1	14%[10 µM]	?	.	0.1µM*	3%[9.22 µM]
COc1cc(/C=C2\SC(=N)N(c3ccc(F)cc3)C2=O)ccc1O	-157%	?	.	0%	?
NSc1nc(N)c2nc(-c3ccccc3)c(-c3ccccc3)nc2n1	-1%	.	.	14µM*	21%
Nc1ccc(N2CCCCC2)c2nonc12	7%[10 µM]	9%[46 µM]	.	7.9µM*	2%[9.22 µM]
O=C(NCCCc1ccccc1)C1CC(=O)N(c2ccc3c(c2)OCCO3)C1 (configuration not stated)	9%[10 µM]	-5%	-2%	-8%	12%
CCOC(=O)Cn1nnnc1C(CC)N(Cc1cc2c(C)cc(C)cc2[nH]c1=O)C1CCCC1 (configuration not stated)	-26%	5%	-7%	18µM*	4%[9.22 µM]
CC(=O)Nc1ccc(NC(=O)COC(=O)c2c(C)nn(-c3ccccc3)c2C)cc1	.	?	-6%	22µM*	9%
CCOC(=O)C1=C(C)N=c2s/c(=C/c3ccco3)c(=O)n2C1c1cccc(OC)c1 (configuration not stated)	-3%	2%	14µM*	3.5µM*	7%
Cc1nn2c(nc(N3CCCCC3)c3ccccc32)c1C=O	7%[10 µM]	-4%	?	-6%	-2%
Clc1ccccc1N=C1NN=C(c2cccs2)CS1	-26%	?	.	-10%	-19%
O=C(c1cccc([N+](=O)[O-])c1)N1CCN(c2ccc(Nc3ccccc3)nn2)CC1	.	-6%[46 µM]	.	.	.
CCC/C(=N\NC(=O)CNC(=O)/C=C/c1ccco1)c1ccccc1	-10%[10 µM]	3%	-23%	-6%	-15%
COc1ccc(C(=O)CSc2n[nH]c(C)n2)cc1[N+](=O)[O-]	.	.	.	10µM*	16%
CC1(C)CC(=O)C(C=Nc2ccc(Cl)cn2)=C(O)C1	-22%	0%	-22%	-1%	5%
COc1cc2ccccc2cc1C(=O)Nc1ccc(Cc2ccncc2)cc1	-77%	?	-30%	?	10µM*
COc1ccc(-n2c(=S)[nH]c3cc(C(=O)NCCCN4CCCC4=O)ccc3c2=O)cc1OC	-30%	3%	-6%	2.5µM*	6%[9.22 µM]
CCOC(=O)N1CCC(NC(=O)c2ccc(CS(=O)(=O)c3ccccc3C)o2)CC1	-29%	-18%	-18%	11µM*	-20%
CC(=O)Nc1ccc(NC(=O)C2CCN(c3c(NC(C)=O)c(C)nn3-c3ccccc3)CC2)cc1	.	-10%[46 µM]	.	.	.
CSc1ccc(S(=O)(=O)Nc2ccc(S(=O)(=O)Nc3ccc(C)cc3)cc2)cc1	6%	-6%	-6%	8.9µM*	4%
Cn1cccc1C(=O)N1CCC2(CC1)CCN(c1ccccn1)CC2	-23%	.	-30%	?	.
Nc1cc2nsnc2cc1Br	6%	17%	-16%	7.9µM*	3%
CC1(C)CC(=O)C(/C=N/n2c(C(F)(F)F)nc3ccccc3c2=O)=C(O)C1	29%	12%	-26%	25µM*	1%
CC(C)OC(=O)/C(C#N)=C\c1cccnc1	11%[10 µM]	-6%[46 µM]	.	8.9µM*	18%[9.22 µM]
CCOC(=O)/C(=N\Nc1ccc(Cl)cc1)Sc1nnc(-c2ccc(OC)cc2)n1C	-5%[10 µM]	-9%	?	?	?
COC(=O)C1Sc2[nH]c(=O)sc2C(c2ccc(Cl)cc2)C1C(=O)OC (configuration not stated)	-15%	1%	-14%	11µM*	-1%
SMILES	HTT cytoprotect	Lamin A splicing	HPGD inh	ALDH1A1 inh	HTT aggregate
N#C/C(=C\c1ccc(O)c(O)c1)C(=O)N1CCCC1	2%	?	.	?	-3%
CN(C)c1ccc(-c2cc(NCc3cccnc3)ncn2)cc1	-76%	4%	?	?	.
O=C(Nc1cccc2ncccc12)c1cccnc1	-1%[0.074 µM]	-11%	-10%	-1%	-17%
COc1cc(C(=O)NCc2cccc3ccccc23)cc(Cl)c1OC	6%	3%	1%	-15%	-24%
CCCCn1c(SCC(=O)NCc2ccc(C)cc2)nc2c(sc3ccccc32)c1=O	.	5%[46 µM]	.	.	.
CCN(C(=O)Cn1c(SCC(=O)Nc2ccc(OC)cc2)nc2ccccc21)c1cccc(C)c1	.	-18%[46 µM]	.	.	.
COc1ccc(-c2cn3cccnc3n2)cc1NC(=O)Cc1ccccc1	.	-1%[46 µM]	.	.	.
Cc1cccc(/C(N)=N/OC(=O)c2cccs2)c1	13%	2%[0.0737 µM]	20µM*	-4%	-5%
Clc1ccc(C2=NNC(=NCc3ccccc3)SC2)cc1	1%[10 µM]	.	.	10µM*	29%
O=C(c1ccco1)[C@@H]1[C@@H]2C(=O)N(c3ccc(Br)cc3)C(=O)[C@@H]2C2c3ccccc3C=CN21 (some centres not stated)	-15%	10%	?	11µM*	6%
COC(=O)[C@@]1(Cc2ccc(OC)cc2)[C@@H]2C(=CC(=O)[C@H]2CC(=O)C(=O)N2CCCC2)CN1C(=O)c1ccccc1	7.1µM*	5%	-7%	-1%	?
COc1ccc(-c2nnc(SCc3ccccc3F)o2)cc1	-12%	-11%	-10%	-14%	-25%
Cc1cccc(-c2ccc(C=Nc3c(C)n(C)n(-c4ccccc4)c3=O)o2)c1	-4%	6%	-27%	11µM*	-5%
CN1CCN(c2ncc3nc(-c4cc(F)cc(F)c4)c(=O)n(CCc4ccccc4)c3n2)CC1	-33%	11%	.	?	.
CCc1ccc(NC2CC(=O)N(CCc3ccc(OC)c(OC)c3)C2=O)cc1 (configuration not stated)	.	?	.	3.2µM*	-14%
N#C/C(=C/c1ccccc1[N+](=O)[O-])c1nnc2n1CCCCC2	2%[1.9 µM]	-14%	2.5µM*	22µM*	-9%
CN(C#N)c1nc(Cl)nc(Nc2cccc(Cl)c2)n1	-29%[10 µM]	-15%	-21%	4µM*	2%
c1ccc(CN=C2NN=C(c3ccccc3)CS2)cc1	4%[10 µM]	1%[46 µM]	.	22µM*	-4%
Cc1ccc2cc(CN(Cc3ccc4c(c3)OCO4)Cc3nnnn3Cc3ccco3)c(=O)[nH]c2c1C	16%[1.9 µM]	1%	-24%	?	19%
CCN(CC)c1ccc(CNC23CN4CN(CN(C4)C2)C3)cc1	-22%	?	-12%	5µM*	-27%
O=C(c1cccc([N+](=O)[O-])c1)n1nc(-c2ccccc2)nc1NCc1ccccc1	.	-9%	.	-11%	?
Cc1noc(/C=C/c2ccccc2F)c1S(=O)(=O)N1CCC(C(=O)N2CCOc3ccccc32)CC1	.	3%[46 µM]	.	.	.
